# From PubChem BioAssay (NCI)
# Compounds without any hit were thinned out: in the full panel of roughly 83,000, 20% have a hit.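 Values shown are percent growth following 48 h exposure of cells in 96-well plates to a single concentration of compound; below 10 was considered active.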 A number with no mark means an inactive call. Activity calls are given as the source filed them.
# Tested on: SN12C renal
# Experiment: NCI-60 one-dose screen, 48 h (100 = growth as untreated, 0 = no growth, -100 = all killed)
# Details: 10 µM unless noted
# Method: Growth inhibition of the SN12C human tumor cell line is measured as a screen for anti-cancer activity. Cells are grown in 96 well plates and exposed to the test compound for 48 hours. Compounds are tested at a single concentration, which is 10^-5 M for most compounds. The reported endpoint is percent growth (GI% or GIPRCNT), where numbers from 0 - 100% represent growth inhibition, and numbers from -100% - 0 represent cell death. For example, a value of 40 represents 60% growth inhibition. A value of 0 means no net growth occurred over the course of the experiment. A value of -40 indicates 40% of cells at the beginning of the experiment died by the end of the experiment. A value of -100 means all cells are dead at the end of the experiment.
# NCI-60 Human Tumor Cell Lines Screen was performed using the standard one-dose NCI protocol, which is described in more detail at https://dtp.cancer.gov/discovery_development/nci-60/default.htm.
# Compounds with GIPRCNT values below 10 were considered active. Activity score was based on GIPRCNT using the following formula: […]
# Score is 0 for GIPRCNT values of 100 or above, 50 for GIPRCNT values of 0, and 100 for GIPRCNT values of -100.
row,SMILES,growth
1,CCOC(=O)c1c(NC(=O)C2CCCCC2C(=O)O)sc2c1CCCC2 (stereo not given),104%
2,CCC(CC)NCCCCCNc1cc(OC)cc2cccnc12,87.2%
3,NCCCc1nnc(CCC(=O)c2nc3ccccc3[nH]2)o1,92.3%
4,O=C(CCc1nnc2sc(-c3ccc(Cl)cc3Cl)nn12)c1nc2ccccc2[nH]1,-36.7% (active)
5,CC/C(=C\c1ccc(N(C)C)cc1)c1ccncc1,52.6%
6,CN(C)c1cccc2c(S(=O)(=O)N[C@H]3CC[C@H]4[C@@H]5CCc6cc(O)ccc6[C@H]5CC[C@]34C)cccc12,25.4%
7,O=C(Cc1ccccn1)C(F)(F)C(F)(F)C(F)(F)F,95.2%
8,O=C1C2C3C=CC(O3)C2C(=O)N1Nc1ccccc1 (stereo not given),107%
9,O=C1Cc2cc(CCN3CCN(CCOCCO)CC3)c(Cl)cc2N1Cc1ccc(-c2ccccc2-c2nn[nH]n2)cc1,86.1%
10,Cc1c(C(N)=O)sc2c1c(=O)n(Cc1ccccc1)c1nnc(SCC(=O)Nc3ccc(Cl)cc3)n21,50.8%
11,C[N+]1(CCC[N+]2(C)C[C@@H]3[C@H](C2)[C@@H]2C=C[C@H]3C2)CCOCC1 (stereo not given in full),101%
12,CCCn1cnc2c1c(=O)n(CCCCC(C)=O)c(=O)n2C,124%
13,Cn1[nH]cc(/C=N/C(N)=O)c1=O,108%
14,CCCCOc1ccc(C(C)(C)c2ccc(OCCCC)cc2)cc1,100%
15,C/C(=N/N=C(N)N)c1ccc(Cl)cc1,90.8%
16,O=C1/C(=C/c2ccc([N+](=O)[O-])o2)Oc2ccc(Cl)cc21,-41.6% (active)
17,Cc1cc(Cl)ccc1Nc1nc(C(F)(F)F)ccc1C(=O)NCC(=O)N/N=C/c1c(Cl)cccc1Cl,78.3%
18,Cc1nn(-c2ccccc2)c2c1oc(=O)c1cc(Cl)ccc12,101%
19,Clc1ccc(CCC(Cn2ccnc2)Sc2c(Cl)cccc2Cl)cc1 (stereo not given),55.6%
20,CCC(C)CC(C)C(=O)c1c(O)ccn(O)c1=O (stereo not given),21.2%

row,SMILES,growth
1,Cc1cc(C)c(OC(=O)CSc2nc3ccccc3c(=O)n2CCc2ccccc2)cc1C,91.8%
2,O=Nc1ccc(O)c(=O)cc1,14.3%
3,O=c1c(O)cccn1CCCNCCCN(CCCn1cccc(O)c1=O)CCCn1cccc(O)c1=O,87%
4,CCCCCCCC/C=C/CCCCCCCC1=NC(C)(C)CN1CC(C)O (stereo not given),54.9%
5,c1ccc(-n2nnnc2-c2cccc3ccccc23)cc1,39.9%
6,COc1ccc(-c2cncn2-c2ccc(-c3nc4cc(OC)c(OC)c(OC)c4s3)cc2)cc1N,72.4%
7,O=C1NC(=O)/C(=C\c2ccccc2)C2=C1CCCC2,-64.7% (active)
8,COc1cc2c(cc1OCCCOc1ccc(-c3cc4ccccc4c4ccccc34)cc1)N=C[C@@H]1CCCN1C2=O,-73.5% (active)
9,N=c1ccn2c(n1)O[C@@H]1[C@@H](O)[C@H](CO)O[C@@H]12,54.3%
10,CCOC(=O)C1C(=O)OC2CCCCC21 (stereo not given),102%
11,c1cnc2ccc3ncccc3c2c1,101%
12,COc1ccc(-c2oc3cc(O)c(OC)c(O)c3c(=O)c2OC)cc1O,37.3%
13,O=C(/C=C/c1cc2ccccc2[nH]c1=O)c1ccc(Cl)cc1,47.4%
14,Cc1nn(-c2ccccc2)c2nc3c(nc12)C(=O)CCC3,90.1%
15,Cc1cc(C)n(C(=O)c2nn(-c3ccc(Cl)cc3)cc2O)n1,25.6%
16,O=C1NCN(c2ccccc2)C12CCN(CCCC(c1ccc(F)cc1)c1ccc(F)cc1)CC2,60.5%
17,CCN(CC)c1ccc(CN(CC(=O)c2ccc(Cl)c(Cl)c2)Cc2ccccc2)cc1,101%
18,CCOC(=O)c1cc(-c2cccnc2)nc2c(Cl)cc(Cl)cc12,86.6%
19,c1ccc2c(c1)[nH]c1c2cc[n+]2cc3c(cc12)CCCC3,24.5%
20,CC1=CC(=O)C(C(C)=Nc2ccccc2Cl)C(=O)O1 (stereo not given),105%
